Assay results published in PubChem BioAssay (EPA / NIEHS).
Inconclusive results are not listed. Active and inactive are the calls of the source. Rule for the calls, unless noted: active = hit-call score of the fitted dose curve at least 0.9, where 1 is the maximum; inactive = score below 0.9.

Columns and labels:
[1] = CCTE_Padilla_ZF_Score.Tail: CCTE's 144 Hour Post-fertilization zebrafish Assay Score for Tail Malformation, Padilla Lab (AID 2284414)
Method in brief: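 Tail malformations were scored at 6 dpf by two blinded assessors under a stereo microscope. Chorionated embryos had been exposed from 6-8 hpf in sealed wells of 10% Hanks' at 26 C, then rinsed free of chemical at 5 dpf.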

[2] = CCTE_Padilla_ZF_Score.Blood_pooling: CCTE's 144 Hour Post-fertilization zebrafish Assay Score for Blood Pooling, Padilla Lab (AID 2284415)
Method in brief: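 Blood pooling was scored at 6 dpf under a stereo microscope by two blinded assessors, fitted upward against DMSO. Single embryos were dosed at 6–8 hpf in 10% Hanks', kept sealed at 26C (14:10 h cycle) and rinsed at 5 dpf.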

[3] = CCTE_Padilla_ZF_Score.Any: CCTE's 144 Hour Post-fertilization zebrafish Assay Score for Any Mortality or Malformation, Padilla Lab (AID 2284416)
Method in brief: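 Wild-type zebrafish embryos with chorions, one per well in 10% Hanks' from 6–8 hpf, dosed in sealed plates at 26 C, 14:10 h light:dark; rinsed at 5 dpf; blinded scoring at 6 dpf for death or malformation, versus DMSO.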

[4] = system: SRY-box transcription factor 17 (SOX17) Protein Expression, Deisenroth Lab, SOX17 (gene 64321); assay: CCTE_Deisenroth_DEVTOX-GLR_Endo_SOX17: CCTE's DevTox GLR-Endo Assay Evaluation of SRY-box transcription factor 17 (SOX17) Protein Expression, Deisenroth Lab (AID 2284413)
Method in brief: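 Human RUES2-GLR cells carrying an inducible fluorescent reporter are differentiated in defined media for 48 h and dosed twice, 24 h apart. After fixation and nuclear staining, imaging yields SOX17+ cell percentage relative to 0.2% DMSO-treated differentiated cells.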

[5] = system: Brachyury (BRA) Protein Expression, TBXT (gene 6862); assay: CCTE_Deisenroth_DEVTOX-GLR_Endo_BRA: CCTE's DevTox GLR-Endo Assay Evaluation of Brachyury (BRA) Protein Expression, Deisenroth Lab (AID 2284417)
Method in brief: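 RUES2-GLR pluripotent cells differentiated 48 h with two chemical exposures 24 h apart, 10-point range 1 nM - 200 uM. Percentage of BRA+ cells per total count by high-content imaging, minus 0.2% DMSO control.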

[6] = CCTE_Deisenroth_DEVTOX-GLR_Endo_CellCount: Viability Assessment in CCTE's DevTox GLR-Endo Assay, Deisenroth Lab (AID 2284420)
Method in brief: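 RUES2-GLR pluripotent cells seeded 24 h, then differentiated 48 h in defined media with two chemical exposures 24 h apart. Nuclei counted by high-content imaging; 10-point 1 nM–200 uM series; percent change versus 0.2% DMSO.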

[7] = system: SRY-box transcription factor 17 (SOX17) Protein Expression, Deisenroth Lab, SOX17 (gene 64321); assay: CCTE_Deisenroth_DEVTOX-GLR_Pluri_SOX17: CCTE's DevTox GLR-Pluri Assay Evaluation of SRY-box transcription factor 17 (SOX17) Protein Expression, Deisenroth Lab (AID 2284427; active = hit-call score of the fitted dose curve at least 0.9, where 1 is the maximum)
Method in brief: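 RUES2-GLR pluripotent cells were induced toward endoderm over 48 h and received two compound doses 24 h apart, in a 10-point series from 1 nM to 200 uM. The percentage of SOX17+ cells among total cells was measured by high-content imaging and reported minus the 0.2% DMSO control.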

[8] = system: SRY-box transcription factor 2 (SOX2) Protein Expression, Deisenroth Lab, SOX2 (gene 6657); assay: CCTE_Deisenroth_DEVTOX-GLR_Pluri_SOX2: CCTE's DevTox GLR-Pluri Assay Evaluation of SRY-box transcription factor 2 (SOX2) Protein Expression, Deisenroth Lab (AID 2284428)
Method in brief: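 RUES2-GLR human pluripotent cells, two exposures 24 h apart over 48 h differentiation; 10-point series 1 nM - 200 uM. High-content imaging gives SOX2+ cells divided by cell count, reported as percent change versus 0.2% DMSO.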

[9] = system: Brachyury (BRA) Protein Expression, Deisenroth Lab, TBXT (gene 6862); assay: CCTE_Deisenroth_DEVTOX-GLR_Pluri_BRA: CCTE's DevTox GLR-Pluri Assay Evaluation of Brachyury (BRA) Protein Expression, Deisenroth Lab (AID 2284429; active = hit-call score of the fitted dose curve at least 0.9, where 1 is the maximum)
Method in brief: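 RUES2-GLR reporter line; 48 h mesoderm differentiation; two exposures, 24 h apart; 1 nM - 200 uM, 10 points; nuclear stain, high-content imaging, 5 fields/well; endpoint = %BRA+ cells of total count minus 0.2% DMSO; n=4.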

[10] = CCTE_Deisenroth_DEVTOX-GLR_Pluri_CellCount: Viability Assessment in CCTE's DevTox GLR-Pluri Assay Evaluation of Total Cell Counts, Deisenroth Lab (AID 2284430)
Method in brief: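 Cytotoxicity readout: fluorescent nuclei counts by high-content imaging, expressed as percent change relative to 0.2% DMSO. Human RUES2-GLR pluripotent line differentiated 48 h, dosed twice at 24-h intervals across 1 nM - 200 uM (10 points).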

TTR (gene 7276) = assay: CCTE_GLTED_hTTR_0.125uM: CCTE's human Transthyretin (hTTR) Inhibition Assay, with 0.125uM TTR, Great Lakes Toxicology and Ecology Division (GLTED) Lab (AID 2284431);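 note: hits lower the fluorescence signal relative to DMSO baseline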
Method in brief: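 Cell-free displacement of ANSA probe from 0.125uM TTR after 2 h incubation with chemical. Fluorescence read at 380 nm excitation/475 nm emission; loss of signal relative to DMSO indicates T4-site displacement.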

Measured: AC50

NCC(F)(F)C(F)(F)C(F)(F)C(F)(F)F
inactive: [1] | [2] | [3]

CCCC(CCC)C(=O)O
not listed: [1] | [2] | [3] | TTR (gene 7276)
inactive: all other assays above

FC(F)C(F)(F)COCC1CO1 (stereo unspecified)
active: [3] 30.7 µM
inactive: [1] | [2]

C[Si](C)(C)C(F)(F)C(F)(F)C(F)(F)F
inactive: [1] | [2] | [3]

O=S(=O)(O)CCC(F)(F)C(F)(F)C(F)(F)C(F)(F)C(F)(F)C(F)(F)F
inactive: [1] | [2] | [3]

OC(O)(C(F)C(O)(O)C(F)(F)F)C(F)(F)F
active: [2] 36.6 µM | [3] 16.9 µM
inactive: [1]

NC(=O)N1c2ccccc2C=Cc2ccccc21
active: [4] 100 µM | [6] 63.4 µM | [7] 64.8 µM | [8] 23 µM | [9] 47 µM
inactive: [5] | [10]

CCc1ccc(O)c(C(C)(C)C)c1
active: TTR (gene 7276) 12.4 µM

FC(F)(F)C(F)(F)C(F)(F)C(F)(F)C(F)(F)C(F)(F)I
inactive: [1] | [2] | [3]

O=S(=O)(O)c1ccc(N=Nc2c(O)ccc3cc(S(=O)(=O)O)ccc23)cc1
active: TTR (gene 7276) 17.1 µM

NNC(=O)c1ccncc1
not listed: [1] | [2] | [3] | TTR (gene 7276)
inactive: all other assays above

O=C(Cl)C(F)(F)C(F)(F)C(F)(F)C(=O)Cl
inactive: [1] | [2] | [3]

C=CCc1cc(S(=O)(=O)c2ccc(O)c(CC=C)c2)ccc1O
active: TTR (gene 7276) 1.67 µM

Nc1ccn([C@@H]2O[C@H](CO)[C@@H](O)[C@@H]2O)c(=O)n1
active: [4] 0.539 µM | [5] 4.91 µM | [6] 0.259 µM | [7] 1.68 µM | [8] 0.244 µM | [9] 1.74 µM | [10] 0.234 µM

FC(F)(F)COC(OCC(F)(F)F)OCC(F)(F)F
inactive: [1] | [2] | [3]

FC(F)=C(F)C(F)(F)C(F)(F)C(F)(F)C(F)(F)C(F)(F)C(F)(F)F
inactive: [1] | [2] | [3]

OCCC(F)(F)C(F)(F)C(F)(F)C(F)(F)F
inactive: [1] | [2] | [3]
